Screening results: PubChem, Sanford-Burnham Center for Chemical Genomics
DUSP3 inh: VHR1 (DUSP3) phosphatase inhibition. P51452. inhibition, % at 20 µM. recombinant VHR phosphatase, colorimetric substrate read-out. 50,000 tested, 0.7% active; in the data active means inhibition above about 60%
Target sequence (P51452 whole entry, looked up): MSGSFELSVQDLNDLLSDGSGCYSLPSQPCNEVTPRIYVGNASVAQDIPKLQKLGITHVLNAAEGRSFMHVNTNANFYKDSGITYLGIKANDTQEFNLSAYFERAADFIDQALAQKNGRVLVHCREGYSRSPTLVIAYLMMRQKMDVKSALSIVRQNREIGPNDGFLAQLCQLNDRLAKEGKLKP
Starred values were filed as active, the others as inactive. The entries come from a sample that favours hits as a whole.

How did O=C1C(Cl)=CC(=NS(=O)(=O)c2ccccc2)C=C1Br do in these assays?
DUSP3 inh: 71.8*

How did Cc1ccc(C(=O)c2coc3c2C(=O)C(=O)C(Cl)=C3Cl)cc1 do in these assays?
DUSP3 inh: 38.3

What do the screens show for `COc1cc([N+](=O)[O-])ccc1NC(=O)COc1ccc(-c2ccc(C)cc2)cc1`?
DUSP3 inh: -8.8

What do the screens show for `CCCCCCOc1ccc(N2C(=O)CC(NCc3ccc(OC)cc3)C2=O)cc1` (stereo unspecified)?
DUSP3 inh: -21.4

What do the screens show for `O=C(COc1ccc(Cl)cc1Br)N/N=C/c1cccc(OC(=O)c2ccc3c(c2)OCO3)c1`?
DUSP3 inh: -90.4

What do the screens show for `CC(C)(C)c1ccc(OCCOc2ccc(C=C3C(=O)NC(=S)NC3=O)cc2)cc1`?
DUSP3 inh: 43.7

What do the screens show for `O=C1/C(=C/C=C/c2ccccc2)SC(=S)N1CCS(=O)(=O)O`?
DUSP3 inh: 85.1*

What do the screens show for `COc1cccc(CN2CCN(Cc3ccccc3Br)CC2)c1`?
DUSP3 inh: 3.3

What do the screens show for `Cc1ccc(S(=O)(=O)N2CCN(C(=O)COc3ccc(Cl)cc3)CC2)cc1`?
DUSP3 inh: 86.7*

How did CC1=C/C(=N/S(=O)(=O)c2ccc(C)cc2)C=C(Cl)C1=O do in these assays?
DUSP3 inh: 58.2

What do the screens show for `COC(=O)c1ccc(CN2CCc3ccccc3C2)cc1`?
DUSP3 inh: 5.5

Results for Cc1ccc(C2C3C(=O)N(c4cccc(Br)c4)C(=O)C3N3CCCN23)cc1 (stereo unspecified) ?
DUSP3 inh: -9.1

What do the screens show for `O=C(Nc1ccc(-c2nc3ccccc3s2)c(O)c1)c1cc2ccccc2o1`?
DUSP3 inh: -6.8

How did O=C(O)CN1C(=O)/C(=C/c2c(Cl)cccc2Cl)SC1=S do in these assays?
DUSP3 inh: -19.9

How did COc1ccc(C2CC(=O)C3=C(C2)Nc2ccccc2NC3c2ccc(F)c(Br)c2)cc1 (stereo unspecified) do in these assays?
DUSP3 inh: 115.9*

Results for Cc1ccc(N2C(=O)CC(=O)NC2=S)cc1 ?
DUSP3 inh: 6.5

How did N#C/C(=C/c1ccc(I)o1)C(=O)N1CCOCC1 do in these assays?
DUSP3 inh: 3.3

What do the screens show for `O=C1NC(=O)/C(=C\c2cccc(Cl)c2)S1`?
DUSP3 inh: -4.1

How did CCOc1ccc(C(=O)Nc2cc(=O)n(C)c(=O)n2C)cc1 do in these assays?
DUSP3 inh: 15.8

What do the screens show for `Clc1ccc(-c2ccc(/C=N/Nc3nc4ccccc4s3)o2)cc1`?
DUSP3 inh: -4.0

What do the screens show for `O=C1CC(c2ccccc2)CC2=C1C(c1ccc(F)c(F)c1)Nc1ccccc1N2` (stereo unspecified)?
DUSP3 inh: 104.3*

What do the screens show for `O=C1OC(c2ccccc2)=C/C1=C/c1ccc(-c2ccc([N+](=O)[O-])cc2Br)o1`?
DUSP3 inh: -0.3

What do the screens show for `COc1ccc(CC(=O)Nc2cccc(I)c2)cc1OC`?
DUSP3 inh: -6.4

Results for CCOC(=O)C1C(=O)C=C(C)C(C(=O)OCC)C1c1ccc(Br)cc1 (stereo unspecified) ?
DUSP3 inh: 4.2

How did COc1ccc(-c2ccc(-c3nnc(-c4ccc([N+](=O)[O-])cc4)o3)cc2)cc1 do in these assays?
DUSP3 inh: 5.7

Results for CC1(C)C(C(=O)Nc2cccc3ccccc23)C1(C)C ?
DUSP3 inh: -8.6

Results for COc1ccc([N+](=O)[O-])cc1NS(=O)(=O)c1cc(Cl)ccc1Cl ?
DUSP3 inh: 0.8

Results for Cc1ccccc1N1C(=O)/C(=C\c2ccc(F)cc2)SC1=S ?
DUSP3 inh: -4.9

Results for O=S(=O)(Cc1ccccc1)CC(O)COCc1ccccc1 (stereo unspecified) ?
DUSP3 inh: -8.4

Results for Cc1nc2cc(-c3ccccc3)nn2c(C)c1C ?
DUSP3 inh: 117.3*

How did COc1ccccc1N1C(=O)NC(=O)/C(=C\c2cc3ccccc3n2C)C1=O do in these assays?
DUSP3 inh: 36.2

What do the screens show for `O=C(O)c1cc(-c2ccc(/C=N/Nc3ccc([N+](=O)[O-])cn3)o2)ccc1Cl`?
DUSP3 inh: -0.6

How did CC(C)=C1C(=O)NN(c2ccccc2)C1=O do in these assays?
DUSP3 inh: 82.7*

How did CCOc1ccc(N2C(=O)CC(N3CCCCC3)C2=O)cc1 (stereo unspecified) do in these assays?
DUSP3 inh: 102.2*

Results for CCOc1ccc(N2C(=O)CC(N3CCC(C(N)=O)CC3)C2=O)cc1 (stereo unspecified) ?
DUSP3 inh: -20.9

How did CC(C)c1ccc(/C=C2\SC(=S)NC2=O)cc1 do in these assays?
DUSP3 inh: -15.0

How did O=C(Nc1ccccc1F)C1(c2ccccc2)CC1(Cl)Cl (stereo unspecified) do in these assays?
DUSP3 inh: 4.6

Results for COc1cccc(N2C(=O)CC(N3CCC(C)CC3)C2=O)c1 (stereo unspecified) ?
DUSP3 inh: -5.4

How did CN1C(=O)C(=Cc2ccc(N3CCCC3)c([N+](=O)[O-])c2)C(=O)N(C)C1=O do in these assays?
DUSP3 inh: 90.5*

Results for COC(=O)c1c(NC(=O)C(C)C)sc2c1CCCC2 ?
DUSP3 inh: 3.8

Results for CC1(C)c2ssc(=S)c2-c2ccccc2N1C(=O)CN1CCCCC1 ?
DUSP3 inh: 97.9*

What do the screens show for `C=CCN1C(=O)/C(=C/c2ccccc2Cl)C(=O)NC1=S`?
DUSP3 inh: -1.8

Results for N#CC(C#N)=C1C(Cl)=C(Cl)c2ccccc21 ?
DUSP3 inh: 66.0*

Results for CCOc1ccc(N2Cc3ccc(C(=O)NN)cc3C2)cc1 ?
DUSP3 inh: 91.0*

What do the screens show for `COc1cc(C2Nc3ccccc3NC3=C2C(=O)CC(c2ccc(Cl)cc2)C3)cc(Br)c1O` (stereo unspecified)?
DUSP3 inh: -3.4

Results for N#C/C(=C/c1cn(CC(=O)O)c2ccccc12)C(=O)Nc1cccc(Br)c1 ?
DUSP3 inh: -2.2

How did COc1ccc(/C=C2\SC(=O)N(CCC(=O)Nc3ccccc3C)C2=O)cc1OC do in these assays?
DUSP3 inh: 17.2

What do the screens show for `Cc1cc(C)c(-c2csc(NC(=O)c3ccc(Cl)cc3Cl)n2)c(C)c1`?
DUSP3 inh: 5.9

Results for CCOc1cc(C2Nc3ccccc3NC3=C2C(=O)CC(c2ccc(OC)cc2)C3)cc(Br)c1O (stereo unspecified) ?
DUSP3 inh: 2.3

What do the screens show for `CCOC(=O)C1=C(C)N=c2s/c(=C\c3cc(Br)c(O)c(OC)c3)c(=O)n2C1c1ccc(OC)c(OC)c1` (stereo unspecified)?
DUSP3 inh: -30.9

What do the screens show for `COc1ccc(C2C3C(=O)N(c4ccccc4)C(=O)C3N3CCCN23)cc1` (stereo unspecified)?
DUSP3 inh: 88.6*

Results for Cc1cccc(C(=O)N2CCC(C)CC2)c1 ?
DUSP3 inh: 1.5

Results for Cn1cc(N)c(C(=O)Nc2ccc3c(c2)C(=O)NC3=O)n1 ?
DUSP3 inh: -12.3

Results for O=C1NC(=S)N(c2ccc(Cl)cc2)C(=O)/C1=C/C=C/c1ccccc1 ?
DUSP3 inh: 51.9

What do the screens show for `O=C1NC(=S)S/C1=C\c1ccc(N2CCCCC2)c([N+](=O)[O-])c1`?
DUSP3 inh: -37.0

What do the screens show for `CCOC(=O)C1=C(C)N(c2ccc(OCC)cc2)C(=O)/C1=C\c1ccco1`?
DUSP3 inh: -13.7

How did COCc1cc(C)nc(N/N=C/c2ccc(Cl)cc2Cl)c1C#N do in these assays?
DUSP3 inh: -4.7

Results for CCCCOC(=O)c1ccc(NC(=O)c2cc(I)ccc2Cl)cc1 ?
DUSP3 inh: -17.3

What do the screens show for `CCC(=O)N1c2ccccc2NC2=C(C(=O)CC(c3ccccc3)C2)C1c1ccc([N+](=O)[O-])cc1` (stereo unspecified)?
DUSP3 inh: 9.6

How did CCOc1ccc(Nc2nc(O)c(C3=c4cc(Br)ccc4=NC3=O)s2)cc1 do in these assays?
DUSP3 inh: -13.5
